Data on 47 compounds can be found in PubChem BioAssay AID2685 (National Center for Advancing Translational Sciences (NCATS), 2010).

Hit rate of the full screen: of about 320,000 compounds, about 2,100 (0.66%) were called active. Not shown: some 53% with an inconclusive outcome. Calls come from the whole dose curve; as a rule, active = well fitted inhibition curve with a large enough effect in the signal ratio, with a control signal flat (not every such curve was filed as active); inconclusive = small, poorly fitted or top-dose-only effect, or effect the other way, or a change in a side signal; inactive = flat fitted curve, though single readings scatter; the % refers to the signal ratio. What follows is part of a selection rich in actives, with near analogues and random picks from the rest.
Potency is the fitted concentration of half-maximal effect.

The nature of the experiment: qHTS Assay for Lipid Storage Modulators in Drosophila S3 Cells.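 For cell number change: cells counted by Cell Tracker Red CMTPX staining in the red channel.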 For lipid storage change, negative = inhibition: % is set by controls: 0 for no effect and ±100 for the full control effect. As to conditions: BODIPY lipid droplet fluorescence, 18-24 h, cells fed with added oleic acid; cell number change: measured here: cell count max response; series mostly up to 46.1 µM; lipid storage change, negative = inhibition: at the top concentration. The gist of the method:
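Drosophila S3 cells loaded with oleic acid (400 uM, as added) and compounds at several concentrations; lipid droplets imaged by 488-nm laser-scanning cytometry, 500–530 nm intensity and object ratio to cell channel. Percent activity normalized to 20 uM Triacsin C.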
For `COC(=O)Cn1nc(-c2ccc(C)cc2)c2ccccc2c1=O`, the “lipid storage change, negative = inhibition” value was 3.29% (inactive) and the cell number change was 9.56%.
As for `COc1ccccc1NS(=O)(=O)c1ccc2oc(SC(C)C(=O)N3CCNC3=O)nc2c1` (stereo not given), the outcome was inactive and the cell number change was found to be -7.72%.
In the case of `O=C(CN1C2CCCC1CC(NC(=O)c1ccco1)C2)Nc1ccccc1C(F)(F)F` (stereo not given), the “lipid storage change, negative = inhibition” value is 6.75% (inactive) and the cell number change amounted to 1.61%.
For the compound `O=C(CCN1C(=O)/C(=C/c2ccccc2F)SC1=S)NC1C=CS(=O)(=O)C1` (stereo not given), the outcome was inactive.
For `O=C(CSC1=NCCS1)N1CCCCCC1`, the Potency is 4.61 µM (active) and the cell number change is 0.498%.
As to `CC(C)(C)C1CCC(C(=O)Nc2ccc(N3CCOCC3)cc2N2CCOCC2)CC1` (stereo not given), the Potency is 0.0731 µM (active) and the cell number change was 2.76%.
Turning to `CCCCC[C@]12Cc3cc(OC)c(OC)cc3C(O1)c1c(cc(C)n(-c3ccccc3)c1=O)O2`, the cell number change was -8.82% and the lipid storage change, negative = inhibition is -5.41% [at 9.22 µM] (inactive).
The corresponding values for `O=C(CCCCCNC(=O)N1CCn2c1nc1ccccc12)NCc1ccccc1` are 11.3% and 7.61% (inactive).
As for `COc1ccc(CN(C)S(=O)(=O)c2nnc(NC(=O)c3ccccc3OC)s2)cc1OC`, the call was inactive and the cell number change turned out to be -3.88%.
Consider `O=C1Cc2ccccc2C(=O)N1c1cccc(Cl)c1`, for which the outcome was inactive and the cell number change was 10.3%.
Regarding `COc1ccc(CCNC(=O)CN(Cc2ccc(Cl)cc2)S(C)(=O)=O)cc1`, the “lipid storage change, negative = inhibition” value was -18.7% (inactive) and the cell number change is -16.1%.
As to `CC(C)CC(NC(=O)COc1ccccc1)C(=O)O` (stereo not given), the “lipid storage change, negative = inhibition” value was -9.58% (inactive) and the cell number change was 23.7%.
Regarding `O=C(CN(C(=O)CCC(=O)Nc1nccs1)c1ccccc1F)NCCc1ccccc1`, the compound was classed as inactive and the cell number change was 18.7%.
On to `Cc1cccc2cc3c(NC(=O)C(C)(C)C)nn(CC(C)C)c3nc12`, for which the call was inactive and the cell number change was found to be -9.6%.
Regarding `CC(C)(C)c1cc(C(=O)CCN2CCOCC2)cc(C(C)(C)C)c1O`, the Potency was 29.1 µM (active) and the cell number change is -17.7%.
`O=C(O)CCC(=O)N1N=C(c2ccco2)CC1c1cccs1` (stereo not given): the “lipid storage change, negative = inhibition” value was -9.03% (inactive) and the cell number change turned out to be -1.36%.
Take `Cc1ccc(NC(=O)CCc2c(C)nn(-c3ccc(N4CCCCC4)nn3)c2C)cc1`: the call was inactive.
For the compound `Cc1c2ccccc2nc2c(F)c(NC(C)C)c(F)c(F)c12`, the Potency was 20.6 µM (active) and the cell number change is -3.77%.
Take `CN1CCN(C(=O)c2ccc(Oc3ccc([N+](=O)[O-])cc3)cc2)CC1`: the call was inactive.
Take `Cc1cc(C)nc(SCC(=O)c2ccc([N+](=O)[O-])cc2)n1`: the call was inactive.
Turning to `CN(C)C(=O)c1c2c(nc3ccccc13)CCCC2`, the compound was classed as inactive and the cell number change amounted to 1.75%.
In the case of `CC(C)CNC(=O)CN1C(=O)NC2(CCCc3ccccc32)C1=O` (stereo not given), the “lipid storage change, negative = inhibition” value is -4.01% (inactive) and the cell number change was 7.92%.
Take `CCN(CC)CCn1c(=N)n(CC(O)c2ccco2)c2ccccc21` (stereo not given): the “lipid storage change, negative = inhibition” value is -0.632% (inactive) and the cell number change stood at 6.57%.
Consider `CC(=O)c1ccc(Oc2cc(C(F)(F)F)cnc2C(N)=O)cc1`, for which the “lipid storage change, negative = inhibition” value is 6.16% (inactive) and the cell number change is 26.2%.
On to `CCO[C@@H]1OC(C(=O)N2CCN(Cc3ccccc3)CC2)=C[C@H](C2CC2)[C@H]1CCCO`, for which the “lipid storage change, negative = inhibition” value was -11.3% (inactive) and the cell number change is 7.31%.
As to `Cc1ccc(OCCSc2ncnc3sc(C)c(C)c23)cc1C`, the “lipid storage change, negative = inhibition” value is 9.62% (inactive) and the cell number change was -4.8%.
`COc1ccccc1-c1nnc(SCC(=O)Nc2ccc(S(N)(=O)=O)cc2)n1N`: the “lipid storage change, negative = inhibition” value was -0.686% (inactive) and the cell number change was determined as 6.66%.
As to `CS(=O)(=O)c1cccc(C(=O)Nc2cccc(-c3nc4ccccc4[nH]3)c2)c1`, the Potency was 7.31 µM (active) and the cell number change is -15%.
For `COCCn1c(C(F)(F)F)ccc(NC(=O)c2ccccc2)c1=O`, the Potency is 8.2 µM (active) and the cell number change is 27.8%.
As for `Cc1c(C(=O)NCCC2=CCCCC2)oc2ccc(S(=O)(=O)N3CCOCC3)cc12`, the “lipid storage change, negative = inhibition” value is 16.1% (inactive) and the cell number change was -13.3%.
Consider `O=C(CN(Cc1ccccc1)C(=O)CCC(=O)Nc1ccccn1)NCc1ccc(F)cc1`, for which the compound was classed as inactive and the cell number change was 7.92%.
Regarding `CC(NC(=O)CN1CCN(c2ccc(Cl)cc2)CC1)c1ccccc1` (stereo not given), the “lipid storage change, negative = inhibition” value is -3.9% (inactive) and the cell number change is -1.82%.
As for `Oc1ccccc1Oc1ncc(Br)c(Cl)n1`, the “lipid storage change, negative = inhibition” value was 12.3% (inactive) and the cell number change was 10.9%.
`CN1CCCC(OC(=O)c2cc(Cl)cc(Cl)c2)C1` (stereo not given): the “lipid storage change, negative = inhibition” value is 6.18% (inactive) and the cell number change turned out to be -19.2%.
For the compound `Cc1cc(C)cc(NC(=O)COc2coc(CN3CCc4ccccc4C3)cc2=O)c1`, the “lipid storage change, negative = inhibition” value was -14.9% (inactive) and the cell number change is -22.1%.
For `COc1ccc(OC)c2[nH]c(=O)c(CCNC(=O)c3ccc(S(=O)(=O)N4CCCC4)cc3)cc12`, the result was inactive and the cell number change was determined as 1.32%.
With `Cc1cc(C)cc(-c2nnc(SCC(=O)NC3CC3)o2)c1`, the “lipid storage change, negative = inhibition” value is 18.4% (inactive) and the cell number change was determined as 9.78%.
With `CC1CCCC(NC(=O)COC(=O)c2cccs2)C1C` (stereo not given), the “lipid storage change, negative = inhibition” value was 2.84% (inactive) and the cell number change came to 0.184%.
The corresponding values for `COc1cccc(CNC(=O)CCl)c1` are -9.82% (inactive) and 5.99%.
`C=CCNC(=S)NNC(=O)c1ccc(Br)cc1`: the “lipid storage change, negative = inhibition” value was -0.112% (inactive) and the cell number change came out at -6.86%.
For the compound `N#Cc1ccsc1NC(=O)CN(Cc1ccccc1)Cc1ccccc1`, the “lipid storage change, negative = inhibition” value is 10.3% (inactive) and the cell number change turned out to be -9.01%.
As for `Nc1nonc1-n1nnc(C(=O)N/N=C/c2cccc(Cl)c2Cl)c1CN1CCCC1`, the outcome was inactive and the cell number change stood at 16.7%.
For `COc1ccc(-n2c(=O)c(CCC(=O)N3CCN(c4ccccc4O)CC3)nc3ccccc32)cc1`, the “lipid storage change, negative = inhibition” value was -27.2% (inactive) and the cell number change is -25.6%.
As to `CCCCN1C[C@H](Cc2ccccc2)[C@@H](CC(=O)NCc2ccc(OC)cc2)C1=O`, the compound was called inactive and the cell number change was 2.91%.
As for `CCSc1nc(-c2ccccc2)nc(C(Cl)Cl)n1`, the Potency is 5.17 µM (active) and the cell number change amounted to -6.95%.
For `COCCCN1C(=O)C(O)=C(C(=O)c2ccco2)C1c1ccccc1` (stereo not given), the Potency was 3.66 µM (active) and the cell number change was -2.26%.
`COC(=O)COc1ccc(S(=O)(=O)N2CCc3ccccc3C2)cc1`: the Potency was 7.31 µM (active) and the cell number change was 22.6%.
